Screening results: PubChem, National Center for Advancing Translational Sciences (NCATS)
USP2a inh – USP2a (human) protease inhibition; O75604; USP2 core, Ub-CHOP2 coupled fluorogenic reporter, 485/531; Potency, µM (titrated, usually from 38.3 µM), without a hit: at the highest dose activity change, negative = inhibition, hits mostly inhibitors; hit rate 0.01% among 330,000; AID 463254;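 note: potency is the fitted concentration of half-maximal effect; plate controls were DMSO wells for no effect and full inhibition by NEM control for full effect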
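USP2 core (10nM final) preincubated 30min RT with compound in 20mM Tris-HCl pH 8.0, 2mM CaCl2, 2mM beta-mercaptoethanol, 0.05% CHAPS; 25nM Ub-CHOP2 plus 25nM reporter substrate added, fluorescence (Ex485/Em531) read after 60min.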
Pin1 inh – blocks the human prolyl isomerase Pin1; Q13526; Pin1 FP peptide displacement, HiFluor488, 10 min; Potency, µM (highest dose often 115 µM), inactives show at the top dose activity, negative = inhibition, usual class: inhibitors; hit rate 0.009% among 390,000; active = well fitted inhibition curve with a large enough effect in the polarisation, with a control signal flat, not every such curve was filed as active; inconclusive = small, poorly fitted or top-dose-only effect, or effect the other way, or a change in a side signal; inactive = no such curve, though single readings can be large or run the other way; the % refers to the polarisation; note: potency is the fitted concentration of half-maximal effect; % is set by controls: 0 for no effect and ±100 for the full control effect
Target sequence (Q13526 whole entry, looked up): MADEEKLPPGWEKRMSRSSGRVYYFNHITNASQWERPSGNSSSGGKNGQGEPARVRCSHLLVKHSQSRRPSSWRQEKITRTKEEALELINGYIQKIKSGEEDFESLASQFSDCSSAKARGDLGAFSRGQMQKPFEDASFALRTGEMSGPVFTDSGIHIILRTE
IL2 activator – IL-2 activation; IL-2 activation reporter assay, cell-based qHTS; stimulated with anti-CD3/CD4/CD28 beads; in transgenic mouse T cells; activation, % (series mostly up to about 46 µM); hit rate 0.065% among 360,000; AID 652025; in the data active = activation above about 50%; inconclusive = mostly about 30% to 49%; note: 0% is about no effect
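Using fluorescent plate cytometry, EGFP and DsRed are detected in transgenic mouse T cells stimulated 18 h at 37 degrees C with antibody-coated beads after 60 min compound pretreatment.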
Integrin act MD – integrin-mediated muscular dystrophy alleviation activation | alpha7betagal myoblasts, beta-gal FDG fluorescence, 48 h | Potency, µM (highest dose often 38.3 µM), without a hit: top-dose activation, usual class: activators | hit rate 0.064% among 350,000;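 note: potency is the fitted concentration of half-maximal effect; 100% = response of the positive control SU9516; nearly all actives have a fitted effect of over 60% in size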
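Alpha7betagal+/- myoblasts (passage 13) were plated 16-24 hr, then exposed to compounds (1:260 dilution of DMSO stock) for 48 hours at 37C. After MPER lysis, β-galactosidase reporter activity was read as FDG fluorescence (ex 480/em 540) after 30 minutes.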
ClpP mod – qHTS Assay for Activators of ClpP. ATP-dependent Clp protease proteolytic subunit (Bacillus subtilis (strain 168)), P80244. Potency, µM (highest dose often 57.5 µM), for inactives: top-dose activity change, negative = active. hit rate 1.9% among 340,000. purified B. subtilis ClpP, FRET peptide cleavage, 20 min; active = well fitted falling curve with a large enough effect; inconclusive = small, poorly fitted or top-dose-only effect; inactive = no such curve, though single readings can be large or run the other way; note: potency is the fitted concentration of half-maximal effect; the source files actives as falling curves though it sought activators and does not explain the sign; nearly all actives have a fitted effect of over 65% in size
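FRET quenching reversal measured ClpP activation: 10 microg/mL B. subtilis ClpP at pH 8 with the FRET-FV decapeptide, read at 430 nm after 320 nm excitation. The 20-min minus 0-min signal was scaled between DMSO/no-enzyme wells and ADEP (5.8 microM final).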
PKM2 act – increases activity of human pyruvate kinase M2 | P14618 | hit rate 0.34% among 260,000 | Potency, µM (titrated, usually from 57.5 µM), inactives show at the top dose activation, hits mostly activators | purified PKM2, Kinase-Glo ATP luminescence, activation; response scale: 0% is enzyme alone, no compound | AID 1631; note: potency is the fitted concentration of half-maximal effect; % is set by controls: 0 for no effect and ±100 for the full control effect; nearly all actives have a fitted effect of over 55% in size
Target sequence (P14618 whole entry, looked up): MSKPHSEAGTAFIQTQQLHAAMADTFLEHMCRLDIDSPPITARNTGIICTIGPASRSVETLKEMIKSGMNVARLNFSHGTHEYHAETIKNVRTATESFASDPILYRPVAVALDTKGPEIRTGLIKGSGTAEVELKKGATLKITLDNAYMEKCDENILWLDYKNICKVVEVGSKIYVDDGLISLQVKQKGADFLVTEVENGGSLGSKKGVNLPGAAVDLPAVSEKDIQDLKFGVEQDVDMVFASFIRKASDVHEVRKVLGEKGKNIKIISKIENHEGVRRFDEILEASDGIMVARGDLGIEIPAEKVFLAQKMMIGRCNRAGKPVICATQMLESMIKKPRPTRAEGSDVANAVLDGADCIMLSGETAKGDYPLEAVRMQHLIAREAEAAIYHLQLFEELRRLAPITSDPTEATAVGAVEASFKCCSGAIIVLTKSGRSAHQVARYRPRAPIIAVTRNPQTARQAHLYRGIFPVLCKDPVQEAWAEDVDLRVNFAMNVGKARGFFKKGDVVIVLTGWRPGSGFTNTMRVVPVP
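Kinase-Glo luminescence reports ATP generated from ADP (0.1 mM) and PEP (0.5 mM) by purified hPK-M2 after 1 h at room temperature, pH 7.2 imidazole buffer; intermediate enzyme activity allows detecting inhibitors and activators.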
* marks the source's active call; other numbers are inactive results; ? = inconclusive; / = no result shown; ! = not confirmed by another sample; [ ] = remark or other dose. Rows were chosen to be rich in hits. Some 1.9% of all compounds tested hit in one or more screens of this group. Unless noted, calls come from the whole dose curve; as a rule, active = well fitted curve in the direction sought with a large enough effect; inconclusive = small, poorly fitted or top-dose-only effect, or another doubt; inactive = no such curve, though single readings can be large; an effect the other way counts as inactive or inconclusive.

SMILES	USP2a inh	Pin1 inh	IL2 activator	Integrin act MD	ClpP mod	PKM2 act
COc1cc(OC)cc(C(=O)Nc2cccc(-c3cn4ccsc4n3)c2)c1	/	4%	/	/	-7%	/
CC(=O)N1CC(=O)N=C1SCC(=O)Nc1nc(C)c(-c2ccccc2)s1	-14%	-5%	0	1%	20µM*	20µM*
CCOc1ccc(OCCC(=O)OCC(=O)NNC(=O)c2ccccc2)cc1	-1%	-5%	2	12%	/	/
CCCCn1c(N)c(N(CC(C)C)C(=O)COC(=O)c2ccccc2NCCO)c(=O)[nH]c1=O	1%	3%	0	2%	16µM*	/
O=C(O)c1cc(O)c2c(c1)[C@@H]([C@H]1c3cc(C(=O)O)cc(O)c3C(=O)c3c(O[C@@H]4O[C@H](CO)[C@@H](O)[C@H](O)[C@H]4O)cccc31)c1cccc(OC3O[C@H](CO)[C@@H](O)[C@H](O)[C@H]3O)c1C2=O (stereo not given in full)	3.2µM*	/	0	/	-2%	/
Cc1nn(-c2ccccn2)c2c1C(c1ccsc1)C1=C(CCCC1=O)N2 (stereo not given)	2%	10%	2	6%	25µM*	0%
CC/C=C/[C@@H](c1ccccc1)[C@H](C)C(O)CC(=O)SC(C)(C)C (stereo not given in full)	/	5%	/	/	/	/
CCOc1ccc(NC(=O)CC2C(=O)OCCN2CC)cc1 (stereo not given)	/	-2%	/	/	-1%	/
O=C(Nc1ccc(S(=O)(=O)Nc2nccs2)cc1)c1ccccc1OC(F)F	3%	0%	1	10µM*	-3%	/
COC(=O)[C@@H]1[C@@H](C)N(CCc2cc(OC)c(OC)c(OC)c2)C(=O)N[C@H]1c1ccccc1	/	/	/	/	/	-9%[11.5 µM]
O=C(NCc1ccco1)c1ccccc1NS(=O)(=O)c1ccc2c(c1)OCCO2	/	3%	2	-6%	32µM*	3%
COc1ccc(CCC(=O)NCCc2csc(-c3ccc(F)cc3)n2)cc1	/	-17%	/	/	-4%	/
O=C1CCCC2=C1C1(CCCC1)N=C(Nc1nc3ccccc3s1)N2	-3%	-22%	-2	12%	28µM*	-5%
CCOC(=O)Cn1c(=N)n(CCOc2ccc(F)cc2)c2ccccc21	0%	-1%	-1	-8%	4µM*	-3%
O=C(CCN1CCCCCC1)Nc1ccc2c(c1)OCCO2	1%	1%	0	-30%	14µM*	-1%
COCC(=O)Nc1nc2n(n1)C(c1ccc(OC)cc1)CC(c1ccc(OC)cc1)N2 (stereo not given)	1%	-5%	1	5%	-2%	-1%
CC(C)N(C(=O)COC(=O)c1cc(Cl)cc(Cl)c1N)C(C)C	1%	-1%	0	10%	16µM*	1%
Cc1cccc(C)c1NC(=S)Nc1ccccc1C(=O)NCc1ccco1	4%	4%	1	-30%	25µM*	21%
N#CC1(C#N)C(c2ccccc2)OC23CCCCCC2C1(C#N)C(=N)O3 (stereo not given)	8%	?	-1	-19%	32µM*	2%
COc1ccc(C2Nc3ccccc3C(=O)N2CCO)cc1COc1ccc(NC(C)=O)cc1 (stereo not given)	/	-3%	/	/	/	/
Cn1c(=O)c2c(nc(Cl)n2CC(=O)NC2(C#N)CCCCC2)n(C)c1=O	0%	-1%	-2	23%	28µM*	/
Cc1[nH]c2ccccc2c1C(=O)CNc1ccc(Br)cc1	/	/	/	/	0%	/
CCN(CC)C(=O)Cn1cc(S(=O)(=O)CC(=O)Nc2ccccc2C)c2ccccc21	/	0%	0	-11%	28µM*	/
O=C(Oc1cccc(Nc2ncnc3ccccc23)c1)c1ccccc1Cl	3%	38%	-3	-12%	32µM*	5%
Cc1ccc(CNC(=O)c2cn(C)c(=O)c3c2c2ccccc2n3C)o1	4%	3%	-3	8%	14µM*	?
SMILES	USP2a inh	Pin1 inh	IL2 activator	Integrin act MD	ClpP mod	PKM2 act
CC(C)c1ccc(S(=O)(=O)c2nnn3c2nc(N2CCCCC2)c2sccc23)cc1	/	7%	/	/	25µM*	/
CCc1cccc(CC)c1NC(=O)NC1CCCCC1	0%	-1%	0	7%	-13%	-5%
CCN(CC)CCn1c2c(c(SCC(=O)Nc3cccc(C(F)(F)F)c3)nc1=O)CCC2	/	-2%	/	/	-3%	/
Cc1cccn2c(=O)c3cc(C(=O)NC4CCCCC4)c(=N)n(Cc4ccc(F)cc4)c3nc12	-1%	15%	154*	21%	4%	-9%[0.46 µM]
C[C@H]1Cc2c(COc3ccccc3)nc3c(c2CO1)CN(S(=O)(=O)c1ccc(C#N)cc1)CC3	/	/	/	/	/	-5%[11.5 µM]
COc1ccc(-c2cc3cc4c(cc3cn2)OCO4)cc1	-7%	-6%	0	0%	14µM*	/
Cc1cc(C)c[n+](CC(=O)c2cc3ccccc3oc2=O)c1	2%	-1%	1	-5%	28µM*	13%
O=C(NCc1cccc(Cl)c1)c1ccc(-c2ccc(F)c(F)c2)c2ccoc12	/	/	0	/	16µM*	/
COCCCn1c(C(=O)N2CCOCC2)cc2c(=O)n3cccc(C)c3nc21	/	-6%	0	-15%	28µM*	/
CC(=O)Nc1cc(S(=O)(=O)Nc2cccc(C)c2)c(C)cc1C	5%	-4%	1	-4%	2%	2%
CC1=C(C(=O)N2CCOCC2)C(c2ccccc2F)C2=C(CC(C)(C)CC2=O)N1 (stereo not given)	-6%	-1%	1	6%[7.66 µM]	14µM*	-2%
CN(C)S(=O)(=O)Oc1ccccc1C(=O)Nc1ccc(F)cc1F	2%	3%	-1	?	/	-8%
CC(C)(C)[C@H](NC(=O)c1ccc(N)c(Cl)c1)C(=O)N1CCC[C@H]1C(=O)N[C@H](C#N)Cc1nn[nH]n1	1%	/	/	/	/	/
CC(C)Cn1cc(C(=O)NCCCN2CCC(C)CC2)c2c3ccccc3n(C)c2c1=O	/	-8%	-4	6%	/	/
CCOC(=O)c1ccc(N2CCN(c3ccc(F)cc3)CC2)c(NC(=O)Nc2ccc(CC)cc2)c1	/	2%	/	/	-4%	/
CN(Cc1c(C(=O)N/N=C/c2cccc(F)c2)nnn1-c1nonc1N)c1ccccc1	-2%	3%	-1	5.6µM*	-2%	0%
Cc1ccc(-c2nc3cccc(C)n3c2Nc2ccc(F)cc2)o1	/	-1%	/	/	4%	/
CC1=C(c2ccc(C)c(C)c2)S(=O)(=O)N(Cc2ccc(C(=O)NCc3ccc(C)cc3)cc2)C1=O	/	-8%	/	/	11µM*	/
CC(=O)Nc1ccc(/C=C/c2ccnc3ccccc23)cc1[N+](=O)[O-]	/	/	/	/	-1%	/
O=C(Nc1ccccc1F)c1cnn2c1NC(=C1CC1)C=C2C(F)F	/	/	/	/	-1%	/
CC(=O)OCON[N+]([O-])=NC1CCCCC1	/	-21%	/	/	/	/
COc1cccc(-c2nnc(-c3ccc(C(F)(F)F)cc3)o2)c1OC	-1%	-3%	-4	-12%	-21%	1%
